Screen size: about 2,300 compounds; about 330 (14%) showed activity. The list is a sample of the results. Values without a mark were called inactive.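 Rule for the calls: active = median modified Z-score above 1.96; inactive = 1.96 or below.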
Each compound was assayed on HepG2 Srxn1-GFP reporter cells (+30 nM CDDO-Me) (assay: Srxn1-GFP intensity median modified Z-score relative to plate median; higher = stronger NRF2 / oxidative stress reporter activation, active = hit call of the paper). Conditions: 10 µM; exposure time: 24h.
How it was run: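 The modified Z-score of GFP intensity was computed per plate, and the median over replicates is reported. HepG2 Srxn1-GFP BAC reporter cells in three replicate plates were treated for 24 h with compound at 10 μM plus an NRF2 activator at 30 nM (≤0.1% DMSO). Per-cell cytoplasmic GFP came from confocal images, excluding those with under 100 cells, and scaling used 1.4826 × median absolute deviation.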
With `CC(C)[N+](C)(CCC(C(N)=O)(c1ccccc1)c1ccccc1)C(C)C` [euspeclibcmpd164] the “Srxn1-GFP intensity median modified Z-score” value was 0.396.
With `CC(C)c1cccc(C(C)C)c1O` [euspeclibcmpd699] the “Srxn1-GFP intensity median modified Z-score” value was -0.02.
`C[C@]12CCC(=O)CC1=CC=C1C2CC[C@@]2(C)C1CC[C@@]2(O)CCC(=O)O` (some centres not stated) [euspeclibcmpd2339] was tested, and the “Srxn1-GFP intensity median modified Z-score” value was -0.283.
For `CCC(C(=O)[C@H](C)[C@@H](O)[C@H](C)[C@@H]1O[C@@H]([C@@H](CC)C(=O)O)CC[C@@H]1C)[C@H]1OC2(C=C[C@@H](O)[C@]3(CC[C@@](C)([C@H]4CC[C@](O)(CC)[C@H](C)O4)O3)O2)[C@H](C)C[C@@H]1C` (some centres not stated) [euspeclibcmpd2084], the “Srxn1-GFP intensity median modified Z-score” value was 6.06 (active).
In the case of `CC(C)(C)NCC(O)c1cc(Cl)c(N)c(Cl)c1` (configuration not stated) [euspeclibcmpd1154], the “Srxn1-GFP intensity median modified Z-score” value is reported as -0.331.
For `CCC(N)C(O)c1ccc(O)c(O)c1` (configuration not stated) [euspeclibcmpd646], the “Srxn1-GFP intensity median modified Z-score” value was -0.33.
For `CN1CC(CNC(=O)OCc2ccccc2)C[C@H]2c3cccc4c3c(cn4C)CC21` (some centres not stated) [euspeclibcmpd1151], the “Srxn1-GFP intensity median modified Z-score” value was -0.466.
`COc1cc2c(c(OC)c1OC)-c1ccc(OC)c(=O)cc1[C@@H](NC(C)=O)CC2` [euspeclibcmpd73] was tested, and the “Srxn1-GFP intensity median modified Z-score” value was 13.3 (active).
`COc1cc2c(c(OC)c1OC)-c1ccc(=O)c(O)cc1C(NC(C)=O)CC2` (configuration not stated) [euspeclibcmpd2248] was tested, and the “Srxn1-GFP intensity median modified Z-score” value was -0.142.
For `CNC(=O)Oc1ccc2c(c1)[C@]1(C)CCN(C)[C@@H]1N2C` [euspeclibcmpd611], the “Srxn1-GFP intensity median modified Z-score” value was 0.455.
With `C[C@H]1C[C@@H](O)[C@]2(O)[C@@]13CC(=O)OC[C@@]2(C)[C@](C)(O)C(=O)C3` [euspeclibcmpd1475] the “Srxn1-GFP intensity median modified Z-score” value was 0.639.
For `COc1ccc(CN2CCNCC2)c(OC)c1OC` [euspeclibcmpd1198], the “Srxn1-GFP intensity median modified Z-score” value was 0.677.
With `CCOC(=O)c1cncn1[C@H](C)c1ccccc1` [euspeclibcmpd826] the “Srxn1-GFP intensity median modified Z-score” value was -0.145.
`O=C(O)C1[O][Sb]2[O]C(=O)C([O]2)C(C(=O)O)[O][Sb]2[O]C(=O)C1[O]2` (configuration not stated) [euspeclibcmpd2437] was tested, and the “Srxn1-GFP intensity median modified Z-score” value was 3.34 (active).
With `CC(=O)OC1CN2CCC1CC2` (configuration not stated) [euspeclibcmpd385] the “Srxn1-GFP intensity median modified Z-score” value was -0.0983.
With `O=[N+]([O-])C(Br)(CO)CO` [euspeclibcmpd2257] the “Srxn1-GFP intensity median modified Z-score” value was 6.25 (active).
In the case of `COc1ccc(C(=O)O)cc1OC` [euspeclibcmpd2003], the “Srxn1-GFP intensity median modified Z-score” value is reported as -0.455.
In the case of `C[C@]12CC[C@H](O)CC1=CCC1C2CC[C@]2(C)C(=O)CC[C@@H]12` (some centres not stated) [euspeclibcmpd1201], the “Srxn1-GFP intensity median modified Z-score” value is reported as -0.236.
With `OCC(O)[C@H]1O[C@@H]2O[C@H](C(Cl)(Cl)Cl)O[C@@H]2[C@H]1O` (some centres not stated) [euspeclibcmpd1184] the “Srxn1-GFP intensity median modified Z-score” value was 0.0668.
`O=C(NC(=O)c1c(F)cccc1F)Nc1cc(Cl)c(OC(F)(F)C(F)C(F)(F)F)cc1Cl` (configuration not stated) [euspeclibcmpd1213] was tested, and the “Srxn1-GFP intensity median modified Z-score” value was 13.1 (active).
`CCC1(CC)C(=O)NC(=S)NC1=O` was tested, and the “Srxn1-GFP intensity median modified Z-score” value was 1.23.
In the case of `CC1=CC(=O)c2c(O)cccc2C1=O` [euspeclibcmpd1444], the “Srxn1-GFP intensity median modified Z-score” value is reported as 67.7 (active).
In the case of `O=C1C=CC(=O)c2c(O)cccc21` [euspeclibcmpd1492], the “Srxn1-GFP intensity median modified Z-score” value is reported as 0.761.
`CC1(C)C2CC(=O)[C@]3(C)C(CC[C@@]4(C)[C@H](c5ccoc5)OC(=O)C5O[C@]543)[C@@]2(C)C(=O)C[C@H]1O` (some centres not stated) [euspeclibcmpd1592] was tested, and the “Srxn1-GFP intensity median modified Z-score” value was -0.255.
In the case of `N#Cc1[nH]n(-c2c(Cl)cc(C(F)(F)F)cc2Cl)c(=N)c1[S+]([O-])C(F)(F)F` (configuration not stated) [euspeclibcmpd821], the “Srxn1-GFP intensity median modified Z-score” value is reported as -0.323.
For `O=C1CC[C@@]2(O)[C@H]3Cc4ccc(O)c5c4C2(CCN3CC2CC2)C1O5` (some centres not stated) [euspeclibcmpd560], the “Srxn1-GFP intensity median modified Z-score” value was -0.0532.
For `Cc1c[nH]cn1` [euspeclibcmpd2111], the “Srxn1-GFP intensity median modified Z-score” value was -0.158.
In the case of `CC1=CCC[C@@H]2C1(C)CCC(C)[C@@]2(C)CC/C(C)=C/Cn1c[n+](C)c2c(=N)nc[nH]c21` (some centres not stated) [euspeclibcmpd1491], the “Srxn1-GFP intensity median modified Z-score” value is reported as 13.7 (active).
In the case of `COc1ccc2c(c1O)[C@@]13CCN(C)[C@@H](C2)C1=CC(OC)C(=O)C3` (some centres not stated) [euspeclibcmpd1375], the “Srxn1-GFP intensity median modified Z-score” value is reported as -0.172.
In the case of `CC(C)c1ccc2c(c1O)CCC1c3coc(O)c3CC[C@]21C` (some centres not stated) [euspeclibcmpd2379], the “Srxn1-GFP intensity median modified Z-score” value is reported as -0.468.
In the case of `Nc1ccc([As](=O)(O)O)cc1` [euspeclibcmpd2461], the “Srxn1-GFP intensity median modified Z-score” value is reported as 11.1 (active).
For `O=C1CC2OCC=C3CN4CC[C@]56c7ccccc7N1C5[C@H]2[C@H]3CC46` (some centres not stated) [euspeclibcmpd327], the “Srxn1-GFP intensity median modified Z-score” value was -0.00366.
With `COP(=S)(OC)Oc1ccc(SC)c(C)c1` [euspeclibcmpd1025] the “Srxn1-GFP intensity median modified Z-score” value was -0.288.
In the case of `O=C(CCCN1CCC2(CC1)C(=O)NCN2c1ccccc1)c1ccc(F)cc1` [euspeclibcmpd405], the “Srxn1-GFP intensity median modified Z-score” value is reported as 10.2 (active).
For `C#C[C@]1(O)CCC2C3CC=C4CC(=O)CCC4C3CC[C@@]21C` (some centres not stated) [euspeclibcmpd2269], the “Srxn1-GFP intensity median modified Z-score” value was 1.21.
With `C#C[C@]1(O)CCC2C3CC=C4CC(=O)CCC4C3CC[C@@]21C` (some centres not stated) [euspeclibcmpd2279] the “Srxn1-GFP intensity median modified Z-score” value was 0.0789.
With `CCCCOC(=O)c1ccccc1C(=O)OCCCC` [euspeclibcmpd1242] the “Srxn1-GFP intensity median modified Z-score” value was -0.441.
In the case of `CCCCCCCCC(=O)NCc1ccc(O)c(OC)c1` [euspeclibcmpd1268], the “Srxn1-GFP intensity median modified Z-score” value is reported as -0.241.
With `CC1CCC2(OC1)OC1C(O)C3C4CCC5CC(OC6OC(CO)C(OC7OC(CO)C(O)C(OC8OCC(O)C(O)C8O)C7OC7OC(CO)C(O)C(OC8OC(CO)C(O)C(O)C8O)C7O)C(O)C6O)C(O)CC5(C)C4CCC3(C)C1C2C` (configuration not stated) [euspeclibcmpd1933] the “Srxn1-GFP intensity median modified Z-score” value was 22.3 (active).
In the case of `C[C@H]1CC[C@]2(NC1)OC1CC3C4CCC5C[C@@H](O[C@@H]6O[C@H](CO)[C@H](O[C@H]7O[C@H](CO)[C@@H](O)[C@H](O[C@@H]8OC[C@@H](O)[C@H](O)[C@H]8O)[C@H]7O[C@@H]7O[C@H](CO)[C@@H](O)[C@H](O)[C@H]7O)[C@H](O)[C@H]6O)CC[C@]5(C)C4CC[C@]3(C)C1[C@@H]2C` (some centres not stated) [euspeclibcmpd480], the “Srxn1-GFP intensity median modified Z-score” value is reported as 71.3 (active).
`CC(=O)O[C@H]1C[C@H](O[C@H]2[C@@H](O)C[C@H](O[C@H]3[C@@H](O)C[C@H](O[C@H]4CC[C@@]5(C)C(CCC6C5C[C@@H](O)[C@]5(C)C(c7coc(O)c7)CC[C@]65O)C4)O[C@@H]3C)O[C@@H]2C)O[C@H](C)[C@H]1O[C@@H]1O[C@H](CO)[C@@H](O)[C@H](O)[C@H]1O` (some centres not stated) [euspeclibcmpd420] was tested, and the “Srxn1-GFP intensity median modified Z-score” value was -0.493.
In the case of `C[C@@H]1CC[C@@]2(NC1)O[C@H]1C[C@H]3C4CC=C5C[C@@H](O)CC[C@]5(C)C4CC[C@]3(C)C1[C@@H]2C` (some centres not stated) [euspeclibcmpd1732], the “Srxn1-GFP intensity median modified Z-score” value is reported as 0.173.
In the case of `CCNC1(c2cccs2)CCCCC1=O` (configuration not stated) [euspeclibcmpd629], the “Srxn1-GFP intensity median modified Z-score” value is reported as -0.153.
For `O=C1NC(=O)C(=O)C(=O)N1` [euspeclibcmpd1767], the “Srxn1-GFP intensity median modified Z-score” value was 0.258.
With `NC(=O)C[S@@+]([O-])C(c1ccccc1)c1ccccc1` [euspeclibcmpd2097] the “Srxn1-GFP intensity median modified Z-score” value was 0.795.
In the case of `O=c1[nH]c(=O)n(Cl)c(=O)n1Cl` [euspeclibcmpd2375], the “Srxn1-GFP intensity median modified Z-score” value is reported as 0.319.
In the case of `c1cncc(C2CCCCN2)c1` (configuration not stated) [euspeclibcmpd1406], the “Srxn1-GFP intensity median modified Z-score” value is reported as 0.116.
With `COc1ccc2c(c1)[C@]13CCCC[C@@H]1[C@H](C2)N(C)CC3` [euspeclibcmpd87] the “Srxn1-GFP intensity median modified Z-score” value was 0.145.
With `CC1(C)C(=O)C2O[C@@H]2[C@@]2(C)C1C[C@@H](O)[C@]1(C)C2CC[C@@]2(C)[C@H](c3ccoc3)OC(=O)C3OC321` (some centres not stated) [euspeclibcmpd1634] the “Srxn1-GFP intensity median modified Z-score” value was 0.977.
With `CC(=O)O[C@@H]1CC2C(C)(C)C(=O)C=C[C@]2(C)C2CC[C@]3(C)C(=CC(=O)O[C@H]3c3ccoc3)[C@@]21C` (some centres not stated) [euspeclibcmpd1551] the “Srxn1-GFP intensity median modified Z-score” value was 38.8 (active).
For `CC(=O)OC1CC(OC(C)=O)C2(C)C(CC(OC(C)=O)C3(C)C2CCC2(C)C(c4ccoc4)C(=O)C4OC423)C1(C)C` (configuration not stated) [euspeclibcmpd1943], the “Srxn1-GFP intensity median modified Z-score” value was 1.55.
With `CC1(C)C2CC(=O)[C@]3(C)C(CC[C@@]4(C)[C@H](c5ccoc5)OC(=O)C5OC543)[C@@]2(C)[C@@H](O)C[C@H]1O` (some centres not stated) [euspeclibcmpd1573] the “Srxn1-GFP intensity median modified Z-score” value was -0.392.
`CC1(C)C(=O)C=C[C@@]2(C)C1C[C@@H](O)[C@]1(C)C2CC[C@@]2(C)[C@H](c3ccoc3)OC(=O)C3O[C@]321` (some centres not stated) [euspeclibcmpd1629] was tested, and the “Srxn1-GFP intensity median modified Z-score” value was 32.4 (active).
For `COC(=O)C1CC(OC(C)=O)C(=O)C2C1(C)CCC1C(=O)OC(c3ccoc3)CC12C` (configuration not stated) [euspeclibcmpd1949], the “Srxn1-GFP intensity median modified Z-score” value was -0.455.
For `CC(CC(C(N)=O)(c1ccccc1)c1ccccc1)N(C)C` (configuration not stated) [euspeclibcmpd819], the “Srxn1-GFP intensity median modified Z-score” value was -0.42.
For `C[N+]12CC[C@@]34c5ccccc5N5C(=O)CC6OCC=C(C1)[C@H](CC32)[C@@H]6C54` (some centres not stated) [euspeclibcmpd1705], the “Srxn1-GFP intensity median modified Z-score” value was -0.091.
In the case of `COc1cc2c(cc1O)CCNC2C` (configuration not stated) [euspeclibcmpd1467], the “Srxn1-GFP intensity median modified Z-score” value is reported as -0.387.
With `CCOP(=S)(OCC)Oc1ccc2c(C)c(Cl)c(=O)oc2c1` [euspeclibcmpd1023] the “Srxn1-GFP intensity median modified Z-score” value was 1.02.
`C[C@H]1O[C@H](O[C@H]2[C@H](O)[C@@H](O)[C@@H](O)[C@H](O)[C@@H]2O)[C@@H](N)C[C@@H]1N=C(N)C(=O)O` [euspeclibcmpd1430] was tested, and the “Srxn1-GFP intensity median modified Z-score” value was -0.17.
With `NCCc1cc(O)c(O)cc1O` [euspeclibcmpd220] the “Srxn1-GFP intensity median modified Z-score” value was -0.288.
In the case of `CC[C@H]1C[N@]2CCC1C[C@@H]2[C@@H](O)c1ccnc2ccc(OC)cc12` [euspeclibcmpd2090], the “Srxn1-GFP intensity median modified Z-score” value is reported as 0.772.
`C[C@]12CCC3[C@@H](CC[C@@]45OC4C(=O)C(C#N)C[C@]35C)[C@H]1CC[C@@H]2O` (some centres not stated) [euspeclibcmpd687] was tested, and the “Srxn1-GFP intensity median modified Z-score” value was -0.339.

Source: the supplement of paper PMC10498489
